Values without a mark were called inactive. Activity calls are given as the source filed them. Unless noted, calls follow the shape of the dose curve; as a rule, active = well fitted curve in the direction sought with a large enough effect in the repeat runs; inconclusive = weak or mixed curves; inactive = flat fitted curve, though single readings scatter.

The nature of test [1]: qHTS assay to test for compound auto fluorescence at 535 nm (green) in HEK293 cells (AID 720680). In general terms: Quantitative high-throughput screening tests each substance at several concentrations.
A short description of test [2]: qHTS assay to test for compound auto fluorescence at 460 nm (blue) in HEK293 cell free culture (AID 720681). The essentials:
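Blue fluorescence (Ex 405/Em 460 nm, triamterene-equivalent) was read immediately after pin transfer of compound or DMSO into medium (DMEM, 10% FBS) without cells.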

Test [3] can be described thus: qHTS assay to test for compound auto fluorescence at 535 nm (green) in HEK293 cell free culture (AID 720682). The essentials:
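Fluorescein serves as the green reference fluorophore; each compound's intrinsic emission at 535 nm (excitation 485 nm) is reported as an equivalent amount of that dye, measured in serum-containing DMEM without cells.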

Test [4] can be described thus: qHTS assay to test for compound auto fluorescence at 590 nm (red) in HEK293 cell free culture (AID 720683). A digest of the protocol:
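Red-channel autofluorescence of compounds in culture medium (DMEM, 10% FBS), no cells, measured at 540/590 nm. Rose Bengal sodium is the reference fluorophore for equivalence.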

The nature of test [5]: qHTS assay to test for compound auto fluorescence at 590 nm (red) in HepG2 cell free culture (AID 720684). The essentials:
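Plate contents were MEM with 10% FBS plus test compound or DMSO, no cells. Fluorescence was recorded with 540 nm excitation and 590 nm emission.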

A short description of test [6]: qHTS assay to test for compound auto fluorescence at 460 nm (blue) in HepG2 cell free culture (AID 720685). The essentials:
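Compound (23 nL) or DMSO pinned into cell-free MEM with 10% FBS; blue fluorescence read at 405/460 nm excitation/emission, expressed as auto-fluorescence equivalency to triamterene.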

Test [7] in a line: qHTS assay to test for compound auto fluorescence at 535 nm (green) in HepG2 cell free culture (AID 720686).
Test [8] is described as follows: qHTS assay to test for compound auto fluorescence at 460 nm (blue) in HepG2 cells (AID 720687). A digest of the protocol: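 Blue-channel autofluorescence (Ex/Em 405/460 nm, triamterene-equivalent) was measured after 1 hr compound exposure at 37 C, 5% CO2. Cells were HepG2, plated overnight at 37 C in MEM plus 10% FBS.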
The target in test [9] is Glucocorticoid receptor (Homo sapiens) (UniProt P04150). As to the kind of experiment: qHTS assay to identify small molecule agonists of the glucocorticoid receptor (GR) signaling pathway (AID 720691; active = well fitted activation curve with a large enough effect in the signal ratio in the repeat runs, not every such curve was filed as active; inconclusive = weak or mixed curves, or effect the other way; inactive = no such curve, though single readings can be large or run the other way; the % refers to the signal ratio; also: potency is read from the fitted curve at half-maximal effect). A digest of the protocol:
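qHTS in GR-bla HeLa cells: 4 h settling at 37 C/5% CO2, 18 h compound incubation at 37 C, 2 h LiveBLAzer B/G FRET substrate at room temperature, fluorescence intensity measured.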

Test [10] shares this target. The test is described as follows: qHTS assay to identify small molecule antagonists of the glucocorticoid receptor (GR) signaling pathway (AID 720692; active = well fitted inhibition curve with a large enough effect in the signal ratio in the repeat runs, not every such curve was filed as active; inconclusive = weak or mixed curves, or effect the other way; inactive = no such curve, though single readings can be large or run the other way; the % refers to the signal ratio). A digest of the protocol:
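Inhibition of glucocorticoid signalling is measured in HeLa cells with a GRE-controlled beta-lactamase reporter; cells are co-treated with compound and 5 nM dexamethasone (final) for 18 h before FRET substrate readout.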
% is scaled to controls: 0 for no effect and ±100 for the full control effect.

Chain of Glucocorticoid receptor (Homo sapiens) (P04150 whole entry, looked up): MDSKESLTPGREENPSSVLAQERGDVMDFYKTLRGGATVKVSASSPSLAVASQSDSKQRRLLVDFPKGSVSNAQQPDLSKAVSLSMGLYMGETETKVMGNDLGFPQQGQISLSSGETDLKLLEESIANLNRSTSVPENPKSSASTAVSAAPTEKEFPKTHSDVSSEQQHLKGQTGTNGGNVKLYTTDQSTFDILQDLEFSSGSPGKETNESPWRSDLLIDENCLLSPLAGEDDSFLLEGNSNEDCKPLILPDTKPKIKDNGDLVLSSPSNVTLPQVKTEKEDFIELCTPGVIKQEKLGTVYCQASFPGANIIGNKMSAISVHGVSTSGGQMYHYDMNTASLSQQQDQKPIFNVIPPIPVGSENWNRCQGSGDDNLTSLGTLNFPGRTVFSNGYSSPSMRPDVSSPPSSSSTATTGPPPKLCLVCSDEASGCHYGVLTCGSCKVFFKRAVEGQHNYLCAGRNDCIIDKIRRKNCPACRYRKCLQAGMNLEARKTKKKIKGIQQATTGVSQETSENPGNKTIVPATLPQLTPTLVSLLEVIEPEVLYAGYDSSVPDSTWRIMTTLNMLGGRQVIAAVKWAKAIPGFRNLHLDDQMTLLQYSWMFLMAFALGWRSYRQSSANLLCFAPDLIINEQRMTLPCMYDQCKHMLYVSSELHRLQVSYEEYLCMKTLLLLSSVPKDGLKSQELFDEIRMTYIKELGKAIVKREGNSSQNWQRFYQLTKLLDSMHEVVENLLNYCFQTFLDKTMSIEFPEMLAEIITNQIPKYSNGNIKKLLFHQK

As for `CCCCC(CC)COC(=O)c1ccccc1` (configuration not stated), the compound was called inactive in [1], in test [2], in test [3], in test [4], in [5] and in test [6]. Moreover, the call in test [7], in test [8] and in test [10] was inactive. In addition, in [9], the Potency entry was “inactive”.

`CN[C@@H]1[C@H](O)[C@H](NC)[C@H]2O[C@@]3(O)C(=O)C[C@@H](C)O[C@H]3O[C@@H]2[C@H]1O`: the fluorescence, % of fluorescein in test [1] was 0.0714% [at 18.6 µM]. Also, the fluorescence, % of fluorescent control is 0.0087% [at 18.6 µM] in [2], 0.386% [at 18.6 µM] in [4], 0.0605% [at 18.6 µM] in test [6] and 0.0309% [at 18.6 µM] in test [8]. Also, the activity change in test [3] was 0.0093% [at 18.6 µM]. Besides, in test [5], the fluorescence, % of Rose Bengal was 0.555% [at 18.6 µM]. Also, the fluorescence, % of fluorescein control in test [7] is 0.0131% [at 18.6 µM]. The Potency entry in test [9] is “inactive”. The result in [10] was inactive.

For `CC(C)CCCCCCOC(=O)C1CCCCC1C(=O)OCCCCCCC(C)C` (configuration not stated), the compound was classed as inactive in test [1], in test [2], in test [3], in [4], in [5] and in test [6]. Further, the compound was classed as inactive in test [7], in test [8] and in [10]. The Potency result in [9] was “inactive”.

Take `O=C1OC(=O)c2ccccc21`: the result in test [1], in [2], in test [3], in [4], in [5] and in [6] was inactive. For the same compound, the compound was classed as inactive in [7] and in test [8]. In test [9], the Potency entry is “inactive”.

For `CC(=O)OCC(=O)[C@@]1(O)[C@H](OC(C)=O)C[C@H]2[C@@H]3CCC4=CC(=O)C=C[C@]4(C)[C@@]3(F)[C@@H](O)C[C@@]21C`, the outcome in test [1], in test [2], in test [3], in test [4], in test [5] and in [6] was inactive. Also, the call in [7] and in test [8] was inactive. In addition, the Potency in test [9] is 134 nM [inconclusive] (active).

As for `C1CCN2C[C@@H]3C[C@@H](CN4CCCC[C@@H]34)[C@H]2C1`, the fluorescence, % of fluorescein in test [1] is -0.0731% [at 18.6 µM]. Further, the fluorescence, % of fluorescent control in [2] is 0.0698% [at 18.6 µM]; in [4], 0.165% [at 18.6 µM]; in test [6] it was 0.101% [at 18.6 µM]; in test [8], -0.0841% [at 18.6 µM]. In [3], the activity change was -0.022% [at 18.6 µM]. Besides, the fluorescence, % of Rose Bengal in test [5] is -0.0423% [at 18.6 µM]. Moreover, the fluorescence, % of fluorescein control in test [7] is 0.104% [at 18.6 µM]. Further, the Potency entry in [9] is “inactive”. The compound was called inactive in test [10].

Consider `CCCCC(=O)N(C)C`, for which the outcome in [1], in test [2], in [3], in test [4], in test [5] and in [6] was inactive. Besides, the result in [7], in test [8] and in test [10] was inactive. In test [9], the Potency result is “inactive”.

In the case of `NC(=O)NNC(N)=O`, the call in test [1], in test [2], in test [3], in [4], in test [5] and in [6] was inactive. Moreover, the compound was called inactive in [7], in [8] and in test [10]. In addition, the Potency entry in [9] is “inactive”.

For the compound `O=C(O)C(=O)Nc1cccc(-c2nn[nH]n2)c1`, the compound was classed as inactive in test [1], in [2], in test [3], in test [4], in [5] and in test [6]. For the same compound, the outcome in test [7], in test [8] and in test [10] was inactive. The Potency entry in test [9] is “inactive”.

For `CO[Si](CCCS)(OC)OC`, the outcome in test [1], in test [2], in [3], in [4], in test [5] and in test [6] was inactive. Moreover, the call in [7], in test [8] and in test [10] was inactive. In addition, the Potency entry in test [9] is “inactive”.

For `CCCCOC(=O)[C@@H](C)Oc1ccc(Oc2ccc(C(F)(F)F)cn2)cc1`, the result in test [1], in [2], in test [3], in test [4], in [5] and in test [6] was inactive. Besides, the compound was called inactive in test [7] and in test [8]. Moreover, the Potency entry in test [9] was “inactive”.

Take `C/C=C(\C)C(=O)OCC/C=C\CC`: the call in test [1], in [2], in test [3], in test [4], in test [5] and in [6] was inactive. Further, the result in test [7], in test [8] and in test [10] was inactive. The Potency entry in test [9] was “inactive”.

As to `CCOC(=O)OCC/C(SC(=O)OCC)=C(\C)N(C=O)Cc1cnc(C)nc1N`, the outcome in test [1], in test [2], in test [3], in [4], in test [5] and in test [6] was inactive. The compound was called inactive in test [7], in test [8] and in test [10]. For the same compound, in [9], the Potency entry was “inactive”.

Regarding `Nc1cc(S(=O)(=O)O)ccc1S(=O)(=O)O`, the call in [1], in [2], in test [3], in test [4], in test [5] and in [6] was inactive. Besides, the compound was classed as inactive in [7], in test [8] and in test [10]. Further, the Potency entry in [9] is “inactive”.

For the compound `Cc1ccccc1OCC1CO1` (configuration not stated), the compound was classed as inactive in test [1], in test [2], in test [3], in test [4], in test [5] and in test [6]. Also, the call in test [7], in test [8] and in test [10] was inactive. The Potency entry in test [9] is “inactive”.

On to `O=C1CC[C@H](C(=O)N2CCCCC2)N1`, for which the call in test [1], in test [2], in test [3], in test [4], in test [5] and in test [6] was inactive. For the same compound, the compound was classed as inactive in [7], in [8] and in [10]. Besides, in test [9], the Potency entry is “inactive”.

Take `CC(=O)c1ccc2c(c1)CCCC2`: the result in [1], in test [2], in [3], in test [4], in test [5] and in test [6] was inactive. Besides, the call in test [7], in test [8] and in test [10] was inactive. The Potency entry in test [9] is “inactive”.

As to `CC(Cl)COP(=O)(OCC(C)Cl)OCC(C)Cl` (configuration not stated), the compound was classed as inactive in test [1], in [2], in [3], in test [4], in test [5] and in test [6]. Further, the result in test [7], in test [8] and in test [10] was inactive. Further, the Potency result in [9] was “inactive”.

With `Cc1ccc2c(c1)c1c3n2CCNC3CCC1` (configuration not stated), the result in [1], in test [2], in test [3], in test [4], in [5] and in [6] was inactive. The compound was classed as inactive in test [7], in test [8] and in [10]. Besides, the Potency result in [9] is “inactive”.

`Nc1ccc(S(=O)(=O)Nc2ccccn2)cc1`: the fluorescence, % of fluorescein in test [1] is 0.0233% [at 18.6 µM]. Besides, the fluorescence, % of fluorescent control was -0.0806% [at 18.6 µM] in test [2], 0.101% [at 18.6 µM] in test [4], -0.12% [at 18.6 µM] in test [6] and 0.149% [at 18.6 µM] in test [8]. Besides, in test [3], the activity change was 0.0547% [at 18.6 µM]. The fluorescence, % of Rose Bengal in test [5] was 0.012% [at 18.6 µM]. Moreover, the fluorescence, % of fluorescein control in [7] is -0.0379% [at 18.6 µM]. Also, the Potency result in test [9] was “inactive”. In addition, the compound was called inactive in test [10].

With `CCCCCC1CCCC(=O)O1` (configuration not stated), the result in test [1], in test [2], in [3], in test [4], in [5] and in test [6] was inactive. In addition, the compound was classed as inactive in [7], in test [8] and in test [10]. Besides, in test [9], the Potency entry was “inactive”.

The values above are taken from PubChem BioAssay (Tox21).
